From paper PMC5540273 (PLoS ONE, 2017)

How the values were obtained:
Conditions in all cases: concentration: 1 μM,replicates: in singlicate; n = 1
[1] = system: T1, ASK2
T1 construct: gene MAP3K6

[2] = system: AURKA
[3] = system: AURKB
[4] = system: AURKC
[5] = system: AXL
[6] = system: T2, BIKE
T2 construct: gene BMP2K

[7] = system: BLK
[8] = system: BMPR1A
[9] = system: BMPR1B
[10] = system: BMPR2
[11] = system: BMX
[12] = system: BRAF
[13] = system: T3, BRK
T3 construct: gene PTK6

[14] = system: BRSK1
[15] = system: BRSK2
[16] = system: BTK
[17] = system: BUB1
[18] = system: CAMK1B
[19] = system: CAMK1D
[20] = system: CAMK1G
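Note: KINOMEscan kinase panel screen.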

| SMILES | %Inh [1] [%] | %Inh [2] [%] | %Inh [3] [%] | %Inh [4] [%] | %Inh [5] [%] | %Inh [6] [%] | %Inh [7] [%] | %Inh [8] [%] | %Inh [9] [%] | %Inh [10] [%] | %Inh [11] [%] | %Inh [12] [%] | %Inh [13] [%] | %Inh [14] [%] | %Inh [15] [%] | %Inh [16] [%] | %Inh [17] [%] | %Inh [18] [%] | %Inh [19] [%] | %Inh [20] [%] |
| --- | --- | --- | --- | --- | --- | --- | --- | --- | --- | --- | --- | --- | --- | --- | --- | --- | --- | --- | --- | --- |
| CC(=O)Nc1nc2cnc(Nc3cc(NC(=O)c4cccc(CC(C)(C)C#N)c4)ccc3C)nc2s1 | 0 | 11 | 3 | 0 | 20 | 0 | 32 | 0 | 2 | 0 | 9 | 99.9 | 0 | 23 | 14 | 51 | 30 | 0 | 8 | 0 |
| Nc1nccc(-c2ccc3c(N)n[nH]c3c2)n1 [GSK1034945] | 0 | 0 | 0 | 51 | 0 | 94.4 | 25 | 12 | 87 | 0 | 0 | 0 | 4 | 41 | 15 | 0 | 73 | 10 | 7 | 0 |
| Cc1ccn2nc(-c3ccc(F)cc3)c(-c3ccncc3)c2c1.Cl [GW457859] | 0 | 10 | 0 | 8 | 3 | 17 | 26 | 0 | 0 | 3 | 8 | 49 | 0 | 0 | 0 | 22 | 87 | 30 | 1 | 0 |
| CN1CCN(CCCNc2nccc(-c3c(-c4ccc(F)cc4)nn4cc(C(N)=O)ccc34)n2)CC1 [GW622475] | 0 | 20 | 5 | 10 | 17 | 26 | 56 | 0 | 37 | 0 | 20 | 49 | 6 | 9 | 29 | 0 | 25 | 0 | 21 | 21 |
| O=c1[nH]cc(-c2ccc(O)cc2)c2sc(-c3ccncc3)cc12 [GSK1033723] | 0 | 16 | 8 | 8 | 96.1 | 19 | 0 | 0 | 0 | 39 | 18 | 1 | 7 | 29 | 0 | 0 | 15 | 0 | 20 | 1 |
| CCOC(=O)N1CCC(n2cnc(-c3ccc(F)cc3)c2-c2ccnc(N)n2)CC1 [SB-219952] | 0 | 19 | 37 | 19 | 19 | 4 | 1 | 10 | 0 | 22 | 13 | 14 | 0 | 0 | 19 | 32 | 0 | 48 | 3 | 0 |
| OCCn1cc(-c2cnc3nnn(Cc4ccc5ncccc5c4)c3n2)cn1 | 0 | 0 | 0 | 0 | 0 | 0 | 4 | 7 | 0 | 0 | 0 | 1 | 0 | 22 | 0 | 0 | 0 | 0 | 4 | 0 |
| C[C@@H](Oc1cc(-n2cnc3cc(-c4cnn(C)c4)ccc32)sc1C(N)=O)c1ccccc1Cl [GSK580432] | 15 | 38 | 90.6 | 100 | 97.4 | 100 | 89 | 19 | 0 | 0 | 22 | 0 | 0 | 82 | 93.3 | 0 | 27 | 22 | 31 | 26 |
| O=C(Nc1cccc(Oc2ccc3nccn3n2)c1)Nc1cccc(C(F)(F)F)c1 | 4 | 0 | 0 | 41 | 35 | 11 | 9 | 0 | 0 | 0 | 0 | 88 | 0 | 5 | 13 | 0 | 7 | 0 | 12 | 0 |
| O=C(NCC1CC1)c1ccc(-c2cc(C(=O)NC3CC3)ccc2F)cc1 [GW810445] | 0 | 0 | 4 | 0 | 10 | 0 | 30 | 0 | 0 | 15 | 0 | 0 | 0 | 0 | 0 | 0 | 22 | 21 | 0 | 0 |
| Cc1ccc(Nc2ccnc(Nc3ccc4c(c3)CS(=O)(=O)C4)n2)cc1O.Cl [GW579362] | 3 | 100 | 85 | 97.9 | 86 | 99.8 | 99.5 | 85 | 99.8 | 62 | 80 | 77 | 95 | 10 | 3 | 100 | 99.3 | 31 | 38 | 34 |
| CN(c1ccccc1CNc1nc(Nc2ccc3c(c2)CC(=O)N3)ncc1C(F)(F)F)S(C)(=O)=O | 0 | 97.2 | 98.7 | 84 | 92.4 | 56 | 64 | 12 | 0 | 0 | 39 | 0 | 0 | 14 | 36 | 0 | 0 | 0 | 0 | 0 |
| CC(C(=O)NC1CCN(c2ccnc(Nc3ccc(F)cc3)n2)C1)c1ccc(Cl)cc1 (stereo not drawn) [GSK1379713] | 0 | 0 | 36 | 47 | 11 | 16 | 32 | 0 | 0 | 0 | 0 | 0 | 0 | 5 | 0 | 0 | 18 | 37 | 8 | 13 |
| Cc1ccc2c(-c3ccnc(Nc4ccc(C(F)(F)F)cc4)n3)cnn2n1 [GW819776] | 0 | 11 | 32 | 4 | 0 | 12 | 0 | 13 | 0 | 32 | 0 | 0 | 4 | 0 | 14 | 0 | 6 | 0 | 0 | 0 |
| Cl.c1ccc(Oc2ccc(Nc3ccnc4cc(-c5ccc(CN6CCNCC6)o5)ccc34)cc2)nc1 [GW567142] | 0 | 20 | 77 | 27 | 0 | 0 | 86 | 0 | 0 | 2 | 4 | 0 | 92.7 | 0 | 0 | 76 | 38 | 0 | 20 | 0 |
| CC(C)c1nc(-c2cccc(NS(=O)(=O)c3ccccc3)c2)c(-c2ccnc(Nc3ccc4c(c3)CN(C)CC4)n2)s1 [GSK1649598] | 4 | 23 | 52 | 55 | 68 | 0 | 99.6 | 81 | 99.9 | 9 | 96.2 | 99.9 | 99.4 | 24 | 46 | 84 | 82 | 0 | 42 | 11 |
| O=C1NCCc2[nH]c(-c3ccncc3)cc21 | 0 | 28 | 0 | 11 | 8 | 33 | 15 | 27 | 92.9 | 43 | 35 | 0 | 0 | 0 | 6 | 0 | 20 | 1 | 11 | 0 |
| c1ccc(Oc2ccc(Nc3ccnc4ccc(-c5ccccn5)cc34)cc2)cc1 [GW407034] | 11 | 6 | 19 | 4 | 0 | 8 | 90.2 | 11 | 0 | 26 | 44 | 13 | 81 | 12 | 0 | 61 | 12 | 5 | 0 | 5 |
| NC(=O)Nc1sc(-c2ccc(F)cc2)cc1C(N)=O [GW789449] | 0 | 55 | 83 | 85 | 40 | 98.2 | 46 | 6 | 11 | 78 | 0 | 8 | 0 | 2 | 0 | 62 | 20 | 34 | 43 | 0 |
| Cc1nnc(-c2ccc3occ(-c4ccc(S(C)=O)cc4)c3n2)o1 (stereo not drawn) | 0 | 0 | 0 | 0 | 0 | 0 | 0 | 0 | 0 | 0 | 0 | 0 | 0 | 0 | 0 | 0 | 0 | 0 | 17 | 3 |
| Cn1ccc2ncnc(Oc3ccc(NC(=O)Nc4cncc(C(F)(F)F)c4)c(Cl)c3)c21 | 0 | 0 | 25 | 0 | 59 | 0 | 9 | 0 | 0 | 0 | 0 | 52 | 0 | 0 | 0 | 0 | 0 | 0 | 0 | 0 |
